From ChEMBL document CHEMBL2218924, “A broad activity screen in support of a chemogenomic map for kinase signalling research and drug discovery” (Biochem J, 2013)

What was measured:
[1] = target: Serine/threonine-protein kinase SIK1 (Homo sapiens) (UniProt P57059); conditions: at 10 µM
[2] = target: SRSF protein kinase 1 (Homo sapiens) (UniProt Q96SB4); conditions: at 1 µM
[3] = target: SRSF protein kinase 1 (Homo sapiens) (UniProt Q96SB4); conditions: at 10 µM
[4] = target: SRSF protein kinase 2 (Homo sapiens) (UniProt P78362); conditions: at 1 µM
Sequence of SRSF protein kinase 2 (Homo sapiens) (P78362 whole entry, looked up): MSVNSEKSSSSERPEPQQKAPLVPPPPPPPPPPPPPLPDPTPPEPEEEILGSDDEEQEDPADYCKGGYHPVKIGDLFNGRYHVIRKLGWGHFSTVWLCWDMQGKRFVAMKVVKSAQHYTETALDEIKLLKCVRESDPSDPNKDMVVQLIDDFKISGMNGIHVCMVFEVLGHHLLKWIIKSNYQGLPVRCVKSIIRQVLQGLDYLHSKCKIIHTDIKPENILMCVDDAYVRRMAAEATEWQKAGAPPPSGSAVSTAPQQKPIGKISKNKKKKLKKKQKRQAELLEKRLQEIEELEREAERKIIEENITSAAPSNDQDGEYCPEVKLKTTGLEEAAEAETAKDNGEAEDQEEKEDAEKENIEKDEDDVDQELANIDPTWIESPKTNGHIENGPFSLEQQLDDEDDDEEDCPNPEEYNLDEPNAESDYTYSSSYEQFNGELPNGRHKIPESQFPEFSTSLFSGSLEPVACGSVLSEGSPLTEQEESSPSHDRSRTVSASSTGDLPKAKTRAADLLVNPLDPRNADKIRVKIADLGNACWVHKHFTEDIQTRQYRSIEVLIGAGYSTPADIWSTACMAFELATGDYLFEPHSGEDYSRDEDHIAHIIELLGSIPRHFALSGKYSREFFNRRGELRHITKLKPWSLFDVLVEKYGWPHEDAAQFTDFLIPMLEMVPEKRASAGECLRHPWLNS

[5] = target: SRSF protein kinase 2 (Homo sapiens) (UniProt P78362); conditions: at 10 µM
[6] = target: Serine/threonine-protein kinase 33 (Homo sapiens) (UniProt Q9BYT3); conditions: at 1 µM
Sequence of Serine/threonine-protein kinase 33 (Homo sapiens) (Q9BYT3 whole entry, looked up): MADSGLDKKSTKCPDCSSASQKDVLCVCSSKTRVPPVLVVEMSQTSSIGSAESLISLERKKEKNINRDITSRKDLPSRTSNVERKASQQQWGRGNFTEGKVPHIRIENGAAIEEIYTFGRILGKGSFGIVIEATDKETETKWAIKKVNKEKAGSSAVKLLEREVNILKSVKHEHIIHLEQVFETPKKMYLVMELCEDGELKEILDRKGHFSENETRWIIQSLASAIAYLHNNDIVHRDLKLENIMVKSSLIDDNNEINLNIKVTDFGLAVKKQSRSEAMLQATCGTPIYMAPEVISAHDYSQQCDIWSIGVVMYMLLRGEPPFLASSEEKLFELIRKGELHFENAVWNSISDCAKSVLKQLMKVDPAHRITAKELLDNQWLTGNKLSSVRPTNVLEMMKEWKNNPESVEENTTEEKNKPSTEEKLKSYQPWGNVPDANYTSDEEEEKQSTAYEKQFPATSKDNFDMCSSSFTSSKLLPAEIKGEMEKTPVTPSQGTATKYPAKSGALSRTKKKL

[7] = target: Tyrosine-protein kinase SYK (Homo sapiens) (UniProt P43405); conditions: at 1 µM
[8] = target: Tyrosine-protein kinase SYK (Homo sapiens) (UniProt P43405); conditions: at 10 µM
[9] = target: T1, Mitogen-activated protein kinase kinase kinase 7 (Homo sapiens) (UniProt O43318); conditions: at 10 µM
T1 sequence (whole entry): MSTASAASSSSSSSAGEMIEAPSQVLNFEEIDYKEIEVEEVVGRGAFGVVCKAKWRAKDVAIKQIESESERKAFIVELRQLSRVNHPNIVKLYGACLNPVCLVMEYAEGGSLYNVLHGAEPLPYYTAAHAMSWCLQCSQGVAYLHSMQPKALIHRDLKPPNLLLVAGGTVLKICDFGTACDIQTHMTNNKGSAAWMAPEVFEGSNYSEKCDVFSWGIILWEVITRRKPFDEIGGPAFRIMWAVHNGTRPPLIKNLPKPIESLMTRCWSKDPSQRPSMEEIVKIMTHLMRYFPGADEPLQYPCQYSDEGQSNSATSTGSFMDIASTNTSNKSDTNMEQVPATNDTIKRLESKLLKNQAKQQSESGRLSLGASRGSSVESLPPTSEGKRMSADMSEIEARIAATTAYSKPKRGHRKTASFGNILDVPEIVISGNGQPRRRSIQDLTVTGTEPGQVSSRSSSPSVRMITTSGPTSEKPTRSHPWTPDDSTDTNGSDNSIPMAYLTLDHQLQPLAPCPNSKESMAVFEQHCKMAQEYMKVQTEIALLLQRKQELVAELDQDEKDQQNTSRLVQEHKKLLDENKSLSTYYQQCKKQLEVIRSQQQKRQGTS

[10] = target: T2, Serine/threonine-protein kinase TAO1 (Homo sapiens) (UniProt Q7L7X3); conditions: at 1 µM
T2 sequence (whole entry): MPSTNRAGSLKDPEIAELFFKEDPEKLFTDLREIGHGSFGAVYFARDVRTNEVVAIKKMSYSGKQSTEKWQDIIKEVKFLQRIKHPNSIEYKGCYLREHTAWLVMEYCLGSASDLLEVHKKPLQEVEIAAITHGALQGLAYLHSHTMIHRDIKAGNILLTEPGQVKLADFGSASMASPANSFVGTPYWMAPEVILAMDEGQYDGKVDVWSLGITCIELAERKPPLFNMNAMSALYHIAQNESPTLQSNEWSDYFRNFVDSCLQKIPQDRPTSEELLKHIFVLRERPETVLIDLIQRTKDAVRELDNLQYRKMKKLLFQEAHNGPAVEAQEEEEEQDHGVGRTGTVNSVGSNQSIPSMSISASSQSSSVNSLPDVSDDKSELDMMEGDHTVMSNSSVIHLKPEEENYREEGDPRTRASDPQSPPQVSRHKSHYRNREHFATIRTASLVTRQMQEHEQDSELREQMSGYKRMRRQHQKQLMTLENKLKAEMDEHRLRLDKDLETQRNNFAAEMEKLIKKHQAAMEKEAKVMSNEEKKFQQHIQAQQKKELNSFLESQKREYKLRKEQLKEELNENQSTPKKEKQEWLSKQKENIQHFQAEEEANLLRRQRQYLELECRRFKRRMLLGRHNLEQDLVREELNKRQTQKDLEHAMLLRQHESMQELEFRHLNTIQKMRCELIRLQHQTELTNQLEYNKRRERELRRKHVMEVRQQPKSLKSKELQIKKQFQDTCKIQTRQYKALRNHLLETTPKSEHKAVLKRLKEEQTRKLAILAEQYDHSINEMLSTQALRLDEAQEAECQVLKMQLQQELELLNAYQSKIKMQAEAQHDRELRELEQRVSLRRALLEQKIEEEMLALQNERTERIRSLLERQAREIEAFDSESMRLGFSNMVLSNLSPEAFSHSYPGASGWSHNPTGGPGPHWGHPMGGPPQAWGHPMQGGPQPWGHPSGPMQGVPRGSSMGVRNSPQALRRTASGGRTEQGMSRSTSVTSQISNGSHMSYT

[11] = target: T2, Serine/threonine-protein kinase TAO1 (Homo sapiens); conditions: at 10 µM
[12] = target: T3, Serine/threonine-protein kinase TAO2 (Homo sapiens) (UniProt Q9UL54); conditions: at 1 µM
T3 sequence (whole entry): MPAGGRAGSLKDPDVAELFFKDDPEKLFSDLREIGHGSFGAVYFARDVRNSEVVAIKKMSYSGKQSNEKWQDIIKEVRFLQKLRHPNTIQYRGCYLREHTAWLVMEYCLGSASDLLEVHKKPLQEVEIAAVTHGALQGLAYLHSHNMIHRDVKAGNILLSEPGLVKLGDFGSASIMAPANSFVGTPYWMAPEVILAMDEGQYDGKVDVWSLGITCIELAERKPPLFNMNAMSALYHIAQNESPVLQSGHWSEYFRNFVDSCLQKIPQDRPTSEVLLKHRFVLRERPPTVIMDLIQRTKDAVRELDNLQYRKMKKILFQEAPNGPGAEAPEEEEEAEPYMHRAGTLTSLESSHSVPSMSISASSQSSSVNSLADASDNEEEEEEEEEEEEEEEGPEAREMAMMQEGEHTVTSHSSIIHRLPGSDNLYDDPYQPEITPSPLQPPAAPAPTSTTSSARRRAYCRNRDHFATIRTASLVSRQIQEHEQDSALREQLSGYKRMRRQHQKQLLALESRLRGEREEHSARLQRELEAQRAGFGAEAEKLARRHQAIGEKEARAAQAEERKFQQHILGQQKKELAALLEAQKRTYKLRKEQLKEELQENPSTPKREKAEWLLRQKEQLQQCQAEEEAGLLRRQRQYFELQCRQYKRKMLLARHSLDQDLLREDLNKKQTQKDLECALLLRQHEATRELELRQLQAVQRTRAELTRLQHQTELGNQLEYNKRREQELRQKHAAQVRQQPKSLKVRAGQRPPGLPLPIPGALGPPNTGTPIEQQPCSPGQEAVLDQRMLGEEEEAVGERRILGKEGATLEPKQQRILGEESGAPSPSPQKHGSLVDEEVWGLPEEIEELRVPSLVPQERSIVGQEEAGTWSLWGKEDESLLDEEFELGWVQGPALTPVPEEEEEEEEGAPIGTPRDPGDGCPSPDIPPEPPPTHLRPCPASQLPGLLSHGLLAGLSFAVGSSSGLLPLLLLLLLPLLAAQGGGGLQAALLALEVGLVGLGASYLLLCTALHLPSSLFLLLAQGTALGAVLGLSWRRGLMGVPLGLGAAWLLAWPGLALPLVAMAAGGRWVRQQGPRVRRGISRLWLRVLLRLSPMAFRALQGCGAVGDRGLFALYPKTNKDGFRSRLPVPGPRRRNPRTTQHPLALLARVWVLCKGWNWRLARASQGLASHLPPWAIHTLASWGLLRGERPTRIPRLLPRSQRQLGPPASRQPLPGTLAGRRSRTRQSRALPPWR

[13] = target: T3, Serine/threonine-protein kinase TAO2 (Homo sapiens); conditions: at 10 µM
[14] = target: T4, Serine/threonine-protein kinase TAO3 (Homo sapiens) (UniProt Q9H2K8); conditions: at 1 µM
T4 sequence (whole entry): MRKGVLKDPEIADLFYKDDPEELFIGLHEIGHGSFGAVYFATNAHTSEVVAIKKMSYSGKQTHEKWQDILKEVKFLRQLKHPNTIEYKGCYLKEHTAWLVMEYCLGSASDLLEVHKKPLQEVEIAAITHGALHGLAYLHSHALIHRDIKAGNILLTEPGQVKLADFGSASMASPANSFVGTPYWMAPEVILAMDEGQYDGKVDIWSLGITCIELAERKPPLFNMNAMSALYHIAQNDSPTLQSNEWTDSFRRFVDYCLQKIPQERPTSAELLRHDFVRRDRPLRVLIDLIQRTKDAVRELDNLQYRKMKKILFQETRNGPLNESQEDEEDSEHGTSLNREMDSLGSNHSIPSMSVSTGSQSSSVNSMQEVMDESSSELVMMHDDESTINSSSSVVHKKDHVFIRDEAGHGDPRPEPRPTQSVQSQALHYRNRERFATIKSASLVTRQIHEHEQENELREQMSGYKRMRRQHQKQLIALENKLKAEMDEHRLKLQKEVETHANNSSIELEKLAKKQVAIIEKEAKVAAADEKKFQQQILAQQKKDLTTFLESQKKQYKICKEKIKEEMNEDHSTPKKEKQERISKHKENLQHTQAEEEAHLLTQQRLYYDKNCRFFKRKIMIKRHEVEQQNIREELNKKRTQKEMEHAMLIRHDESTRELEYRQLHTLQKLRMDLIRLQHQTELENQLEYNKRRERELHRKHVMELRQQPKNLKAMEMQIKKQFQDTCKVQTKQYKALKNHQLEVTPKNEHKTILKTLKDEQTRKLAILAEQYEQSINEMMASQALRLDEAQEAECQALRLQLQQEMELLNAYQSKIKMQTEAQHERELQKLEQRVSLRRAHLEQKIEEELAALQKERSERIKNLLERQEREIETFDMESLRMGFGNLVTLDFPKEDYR

[15] = target: T4, Serine/threonine-protein kinase TAO3 (Homo sapiens); conditions: at 10 µM
[16] = target: T5, Serine/threonine-protein kinase TBK1 (Homo sapiens) (UniProt Q9UHD2); conditions: at 1 µM
T5 sequence (whole entry): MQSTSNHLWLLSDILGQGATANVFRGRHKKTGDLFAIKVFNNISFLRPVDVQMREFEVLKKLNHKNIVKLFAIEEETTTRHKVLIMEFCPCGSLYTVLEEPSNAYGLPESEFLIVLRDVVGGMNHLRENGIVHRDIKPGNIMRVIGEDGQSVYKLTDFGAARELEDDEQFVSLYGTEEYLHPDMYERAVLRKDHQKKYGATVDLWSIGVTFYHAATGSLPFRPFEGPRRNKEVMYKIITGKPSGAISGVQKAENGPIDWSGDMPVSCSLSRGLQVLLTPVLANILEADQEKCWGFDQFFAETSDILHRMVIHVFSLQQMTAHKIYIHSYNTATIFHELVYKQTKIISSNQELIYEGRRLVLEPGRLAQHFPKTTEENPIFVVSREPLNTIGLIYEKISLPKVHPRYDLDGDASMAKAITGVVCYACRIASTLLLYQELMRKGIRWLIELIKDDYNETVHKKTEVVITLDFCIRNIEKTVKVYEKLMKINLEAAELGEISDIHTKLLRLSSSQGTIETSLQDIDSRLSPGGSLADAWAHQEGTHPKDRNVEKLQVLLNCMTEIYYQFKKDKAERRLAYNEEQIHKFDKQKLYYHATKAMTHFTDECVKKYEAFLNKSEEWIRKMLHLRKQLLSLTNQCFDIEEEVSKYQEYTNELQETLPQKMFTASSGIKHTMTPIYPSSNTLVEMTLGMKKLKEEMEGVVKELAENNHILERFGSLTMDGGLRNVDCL

[17] = target: Serine/threonine-protein kinase 33 (Homo sapiens) (UniProt Q9BYT3); conditions: at 10 µM
[18] = target: Serine/threonine-protein kinase PLK2 (Homo sapiens) (UniProt Q9NYY3); conditions: at 1 µM
Sequence of Serine/threonine-protein kinase PLK2 (Homo sapiens) (Q9NYY3 whole entry, looked up): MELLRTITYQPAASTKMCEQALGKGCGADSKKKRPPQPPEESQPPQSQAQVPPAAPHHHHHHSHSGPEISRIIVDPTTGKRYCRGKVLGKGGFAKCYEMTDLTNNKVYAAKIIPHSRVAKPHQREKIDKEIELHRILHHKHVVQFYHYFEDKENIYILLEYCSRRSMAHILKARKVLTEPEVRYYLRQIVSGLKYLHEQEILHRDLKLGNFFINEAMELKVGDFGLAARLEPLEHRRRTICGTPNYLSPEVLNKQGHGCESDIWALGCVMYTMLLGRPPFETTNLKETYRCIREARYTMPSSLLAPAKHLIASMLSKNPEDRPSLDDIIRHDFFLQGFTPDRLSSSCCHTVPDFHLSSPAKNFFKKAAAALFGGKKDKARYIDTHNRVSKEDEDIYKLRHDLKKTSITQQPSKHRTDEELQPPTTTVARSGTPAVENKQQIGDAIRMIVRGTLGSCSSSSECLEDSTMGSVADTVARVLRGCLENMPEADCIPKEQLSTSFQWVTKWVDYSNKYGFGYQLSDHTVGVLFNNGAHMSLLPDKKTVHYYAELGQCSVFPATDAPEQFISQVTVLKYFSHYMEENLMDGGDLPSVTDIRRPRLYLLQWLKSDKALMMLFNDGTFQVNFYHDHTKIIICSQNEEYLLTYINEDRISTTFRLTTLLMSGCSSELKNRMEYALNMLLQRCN

[19] = target: Serine/threonine-protein kinase PLK2 (Homo sapiens) (UniProt Q9NYY3); conditions: at 10 µM
[20] = target: T1, Mitogen-activated protein kinase kinase kinase 7 (Homo sapiens); conditions: at 1 µM

Sequence of Serine/threonine-protein kinase SIK1 (Homo sapiens) (P57059 whole entry): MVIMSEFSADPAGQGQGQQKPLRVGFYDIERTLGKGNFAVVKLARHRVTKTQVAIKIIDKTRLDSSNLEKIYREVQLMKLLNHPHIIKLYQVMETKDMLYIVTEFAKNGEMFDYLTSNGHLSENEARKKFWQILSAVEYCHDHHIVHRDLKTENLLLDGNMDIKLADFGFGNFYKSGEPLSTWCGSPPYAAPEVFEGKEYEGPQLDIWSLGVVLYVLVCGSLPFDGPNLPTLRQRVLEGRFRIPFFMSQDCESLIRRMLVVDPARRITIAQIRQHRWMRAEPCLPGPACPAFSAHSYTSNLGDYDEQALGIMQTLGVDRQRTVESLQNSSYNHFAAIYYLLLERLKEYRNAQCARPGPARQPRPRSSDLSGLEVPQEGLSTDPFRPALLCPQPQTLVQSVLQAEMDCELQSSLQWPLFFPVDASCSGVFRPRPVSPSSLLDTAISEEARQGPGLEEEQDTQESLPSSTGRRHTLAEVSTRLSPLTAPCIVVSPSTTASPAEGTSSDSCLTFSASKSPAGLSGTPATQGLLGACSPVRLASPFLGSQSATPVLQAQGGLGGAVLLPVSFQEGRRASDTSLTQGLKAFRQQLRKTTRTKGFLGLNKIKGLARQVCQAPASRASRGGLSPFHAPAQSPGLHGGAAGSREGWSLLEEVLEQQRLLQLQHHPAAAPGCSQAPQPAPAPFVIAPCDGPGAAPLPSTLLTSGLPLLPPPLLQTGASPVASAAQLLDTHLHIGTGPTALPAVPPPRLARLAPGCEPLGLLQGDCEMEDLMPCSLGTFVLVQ
Sequence of SRSF protein kinase 1 (Homo sapiens) (Q96SB4 whole entry): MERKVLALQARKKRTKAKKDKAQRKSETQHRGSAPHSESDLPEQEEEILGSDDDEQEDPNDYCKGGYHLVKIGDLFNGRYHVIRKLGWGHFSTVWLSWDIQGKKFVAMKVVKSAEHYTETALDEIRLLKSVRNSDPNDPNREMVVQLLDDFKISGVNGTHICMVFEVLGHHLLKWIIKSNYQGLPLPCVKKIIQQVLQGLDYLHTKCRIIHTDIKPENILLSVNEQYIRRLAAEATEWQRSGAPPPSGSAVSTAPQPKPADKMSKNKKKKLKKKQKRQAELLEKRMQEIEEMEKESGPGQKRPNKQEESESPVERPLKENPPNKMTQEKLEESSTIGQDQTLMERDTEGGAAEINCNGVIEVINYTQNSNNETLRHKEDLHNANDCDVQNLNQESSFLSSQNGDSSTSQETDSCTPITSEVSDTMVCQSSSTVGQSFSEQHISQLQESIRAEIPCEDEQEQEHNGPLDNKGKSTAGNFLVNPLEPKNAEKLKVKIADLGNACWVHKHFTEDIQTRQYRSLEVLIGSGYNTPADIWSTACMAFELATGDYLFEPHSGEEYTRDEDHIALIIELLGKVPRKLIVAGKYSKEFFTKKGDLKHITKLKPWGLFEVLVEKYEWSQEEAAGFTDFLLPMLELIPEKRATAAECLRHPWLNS

Compound	residual activity [1]	residual activity [2]	residual activity [3]	residual activity [4]	residual activity [5]	residual activity [6]	residual activity [7]	residual activity [8]	residual activity [9]	residual activity [10]	residual activity [11]	residual activity [12]	residual activity [13]	residual activity [14]	residual activity [15]	residual activity [16]	residual activity [17]	residual activity [18]	residual activity [19]	residual activity [20]
CCCCc1c(-c2ccc(OC)cc2)[nH]c2nccnc12	78%	118%	106%	90%	84%	106%	37%	39%	86%	48%	48%	64%	82%	81%	90%	61%	–	–	–	–
CC(C)c1nn(-c2c(Cl)cccc2Cl)c2nc(Cc3ccc(OCCO)cc3)[nH]c(=O)c12	61%	88%	37%	83%	43%	105%	101%	96%	63%	61%	13%	84%	22%	55%	9%	82%	61%	100%	92%	97%
O=C1NC(=O)c2c1c1c3ccccc3[nH]c1n1cncc21	44%	91%	76%	103%	72%	79%	60%	25%	30%	–	–	88%	69%	69%	63%	53%	70%	38%	38%	55%
CC(C)(C)n1nc(Cc2cccc3ccccc23)c2c(N)ncnc21	49%	103%	101%	99%	94%	92%	104%	71%	78%	87%	50%	90%	42%	92%	41%	78%	100%	103%	95%	86%
N#C/C(=C\c1ccc(O)c(O)c1)C(=O)NCc1ccccc1	1%	100%	–	–	–	–	127%	71%	–	–	–	–	–	–	–	82%	–	–	–	–
COc1ccc(Cl)cc1NC(=O)Nc1cc(C)nc2ccccc12	134%	–	–	94%	86%	99%	–	88%	95%	–	–	–	85%	95%	83%	78%	98%	–	–	98%
